Inhibition data for 12 compounds are collected here from ChEMBL document CHEMBL4513146, “CO-ADD screening of Karazin Kharkiv National University (Ukraine) compounds”.

Measured potencies and affinities stand elsewhere.

The test system of one assay is Staphylococcus aureus. The following applies: Concentration 32 ug.mL-1;; ASSAY_TEST Inhibition of Bacterial Growth; detection method Absorption (OD600); MEDIA CAMHB; plate type 384well; NBS; CORNING #3640; time 18 hr.
For another assay, the system named is Escherichia coli. The following applies: Concentration 32 ug.mL-1;; ASSAY_TEST Inhibition of Bacterial Growth; detection method Absorption (OD600); MEDIA CAMHB; plate type 384well; NBS; CORNING #3640; time 18 hr.

For the compound `O=C(CSc1nnc2c(=O)n(-c3ccc(F)c(F)c3)ccn12)c1cccc(Cl)c1`, the Inhibition is 13.4% with Staphylococcus aureus and -3.45% in the assay with Escherichia coli.
For `COc1ccc(CN(c2ccc(F)cc2)S(=O)(=O)c2cccn3c(C)nnc23)cc1`, in that order: 15.23% and -3.22%.
For `Cc1cc2nn(CC(=O)Nc3cccc(F)c3)c(=O)n2c(Nc2ccc(F)c(C)c2)n1` the same measures were -1.56% and -7.72%.
For `CCc1ccccc1NC(=O)CSc1nnc2ccc(C(=O)Nc3cccc(F)c3)cn12` the same measures were 19.17% and 1.35%.
Take `Cc1cccc(NC(=O)Cn2nc3ccc(-c4ccc(C)c(C)c4)nn3c2=O)c1`: the Inhibition is -13.22% in the assay on Staphylococcus aureus and -14.87% in the assay on Escherichia coli.
Consider `COc1cccc(-n2ccn3c(SCC(=O)c4c(C)[nH]c5ccccc45)nnc3c2=O)c1`, for which the Inhibition with Staphylococcus aureus is listed as 10.32%; in the assay on Escherichia coli, -7.21%.
As for `Cc1ccc(S(=O)(=O)Nc2ccc3nnc(-c4ccccc4)n3n2)cc1C`, the Inhibition is on record as 8.79% with Staphylococcus aureus and -2.69% in the assay on Escherichia coli.
In the case of `Cc1ccc(NC(=O)Cn2nc3ccc(SC4CCCCC4)nn3c2=O)cc1C`, the Inhibition in the assay on Staphylococcus aureus is given as -6.2%; with Escherichia coli, -13.15%.
As for `O=C(Cn1nc2ccc(C(=O)NCc3ccccc3)cn2c1=O)Nc1ccc2c(c1)OCO2`, the figures for the Inhibition with Staphylococcus aureus and in the assay on Escherichia coli were 7.86% and -0.58%, respectively.
With `COc1ccc(CN(c2ccc(C(C)C)cc2)S(=O)(=O)c2cccn3cnnc23)cc1`, the Inhibition was found to be 4.26% in the assay with Staphylococcus aureus and 1.37% in the assay with Escherichia coli.
For `O=C(CCc1nnc2c(N3CCCCC3)nc3ccccc3n12)NCc1ccc(F)cc1`, in that order: 1.77% and -4.75%.
As to `COc1ccc(C(C)NC(=O)CCc2nnc3ccc(-c4ccc(C)c(C)c4)nn23)cc1OC` (centres undefined), the Inhibition in the assay with Staphylococcus aureus is on record as 7.27%; with Escherichia coli, -3.17%.
